An excerpt weighted towards active compounds, which were near 19% of everything screened.
KB-V1 MDR tox – kills drug-selected multidrug resistant KB-V1 cells. Potency, µM (titrated, usually from 46.1 µM), usual class: cytotoxic. 400,000 compounds, 3.4% hits. KB-V1 MDR cells viability, CellTiter-Glo, 72 h; further: nearly all actives have a fitted effect of over 60% in size
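In this primary screen, KB-V1 cells overexpressing P-gp are incubated with library compounds (lowest to highest concentration) for 72 h at 37 degrees C before a luminescent ATP viability read.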
HT1080 IDH1KD tx – HT-1080 IDH1 knockdown cell toxicity (counter line). HT-1080 IDH1 knockdown viability, ATP luminescence, 48 h. Potency, µM (titrated, usually from 46.1 µM), hits mostly cytotoxic. 360,000 compounds, 2% hits. AID 686971
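HT-1080-IDH1KD cells (IDH1 knocked down), 750/well in RPMI with 5% FBS, treated with compound 48 h at 37 degrees C. Viability by CellTiter-Glo luminescence, normalised to DMSO and no-cell wells; concentration-response curves classed.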
TDP1 cell noCPT – qHTS for Inhibitors of human tyrosyl-DNA phosphodiesterase 1 (TDP1): qHTS in cells in absence of CPT; Potency, µM (highest dose often 46.2 µM), actives largely listed as inhibitors; DT40 Tdp1-/- hTDP1 cells, no CPT, ATP luminescence, 48 h; 420,000 compounds, 15% hits; AID 686978, 2013; further: nearly all actives have a fitted effect of over 55% in size
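Seeded 400 DT40-hTDP1 cells/well (vehicle DMSO, no 20 nM CPT); pinned compounds; ≥48 hr at 37 °C; CellTiter-Glo luminescence as viability measure.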
KB-3-1 tox – kills parental KB-3-1 adenocarcinoma cells | KB-3-1 viability, CellTiter-Glo ATP luminescence, 72 h | Potency, µM (highest dose often 46.1 µM), actives largely listed as cytotoxic | 400,000 compounds, 1.4% hits | AID 1347075; further: nearly all actives have a fitted effect of over 60% in size
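Here the drug-naive KB-3-1 line serves as comparator for MDR sub-line selectivity; cells received compound titrations, 72 h at 37 °C, then CellTiter-Glo readout.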
DT40 TDP1 CPT – DT40-hTDP1 cell growth loss with CPT. chicken DT40 Tdp1-/-;hTDP1 cells + 20 nM CPT, ATP luminescence, 48 h. Potency, µM (titrated, usually from 46.2 µM), most hits filed as inhibitors. 420,000 compounds, 12% hits. AID 686979; further: nearly all actives have a fitted effect of over 55% in size
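Cell growth measured by CellTiter-Glo luminescence after a minimum 48 h, 37 C compound exposure with 20 nM CPT in Tdp1-knockout DT40 cells stably expressing hTDP1, seeded 400/well; qHTS titration format.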
HT1080-NT tox – kills 2HG-producing HT-1080-NT fibrosarcoma cells | 360,000 compounds, 1.6% hits | Potency, µM (highest dose often 46.1 µM), usual class: cytotoxic | HT-1080-NT fibrosarcoma viability, CellTiter-Glo ATP luminescence, 48 h;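 further: NT is the 2HG producing partner of a matched IDH1 knockdown line; nearly all actives have a fitted effect of over 55% in size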
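750 cells/well, RPMI + 5% FBS; 2 h settle, compound pin-transfer, 48 h at 37 degrees C. CellTiter-Glo 10 min RT, luminescence. Normalized to DMSO and media-only wells.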
A number is an active result; i = inactive; ? = inconclusive; nt = not tested or not shown; [ ] = another dose, or the depositor's remark. The call rests on the fitted dose curve; in most records, active means well fitted curve in the direction sought with a large enough effect; inconclusive means small, poorly fitted or top-dose-only effect, or another doubt; inactive means no such curve, though single readings can be large; an effect the other way counts as inactive or inconclusive.

SMILES | KB-V1 MDR tox | HT1080 IDH1KD tx | TDP1 cell noCPT | KB-3-1 tox | DT40 TDP1 CPT | HT1080-NT tox
CCOc1ccc(S(=O)(=O)Nc2ccc(C(=O)NCC3(N4CCCCC4)CCCCC3)cc2)cc1 | i | i | 21µM | i | ? | ?
O=c1[nH][nH]c2c1[C@H](c1ccc(Cl)cc1)O[C@H](C1CCCC1)C2 | i | i | ? | ? | ? | i
O=C(Nc1cccc(F)c1)Nc1nnc([C@@H]2O[C@H](CO)[C@@H](O)[C@H]2O)s1 | i | i | i | i | i | i
COc1cccc(-n2cc(C(=O)OCc3ccc(F)c(F)c3)c3ccccc3c2=O)c1 | i | nt | ? | i | ? | nt
Cc1ccccc1CN1C(=O)c2ccccc2S(=O)c2ccc(C(=O)NCc3ccc4c(c3)OCO4)cc21 (configuration not stated) | i | nt | i | i | i | nt
O=C(Cc1ccc(-n2cccc2)cc1)NCc1cccs1 | 1.2µM | 2.6µM | 1µM | 1.6µM | 0.82µM | 2.3µM
O=C1CC2(CCN(C(=O)c3ccccc3Cl)CC2)Oc2ccccc21 | i | i | ? | i | ? | i
CC(C)c1nc2ccccc2n1CC(O)COC1CCCCC1 (configuration not stated) | ? | i | 16µM | i | ? | i
CC(=O)c1ccccc1-c1ccc2c(c1)CC(CNC(=O)c1cc(C)on1)O2 (configuration not stated) | nt | nt | ? | nt | i[9.04 µM] | nt
Cc1ccc(Nc2nnc(SCC(=O)Nc3cccnc3Cl)s2)cc1C | 5.2µM | ? | ? | i | ? | i
NC(=S)NN=C1C=CCCC1 | i | i | 4.61µM | i | 2.91µM | i
CCC1=NN(C(=O)C(=O)Nc2ccccc2OC)C(O)(C(F)(F)F)C1 (configuration not stated) | i | 1.4µM | ? | i | i | 2.8µM
CCCCCCCCCCCCCCCC(=O)N[C@@H](COP(=O)(O)O)C(=O)O | nt | nt | i[4.12 µM] | nt | i[4.12 µM] | nt
CCC1CCCCN1C(=O)c1cc(-c2ccc(Cl)c(Cl)c2)on1 (configuration not stated) | 21µM | i | ? | i | ? | i
O=C(COC(=O)CCSc1ccccc1)NCc1ccccc1 | i | i | i | i | i | i
CCOC(=O)c1c(NC(C)=O)c2c3c(sc2n1Cc1nc(-c2ccc(Cl)cc2)oc1C)CCCC3 | nt | nt | i | nt | ? | nt
CN(c1ccc(C(=O)N2CCN(Cc3ccccc3)CC2)cc1)S(=O)(=O)c1ccccc1 | i | i | 15µM | i | i | i
CCCn1c(C(CO)Nc2nc(C)cs2)nc2ccccc21 (configuration not stated) | ? | i | i | i | i | i
CCN1CCN(Cc2ccc(NC(=O)c3ccc(C)c(NC(=O)c4cncc(-c5cccs5)c4)c3)cc2C(F)(F)F)CC1 | ? | 18.4µM | 1.64µM | ? | 2.31µM | 20.6µM
CCCCn1nc(C(=O)NC2CCCCC2)c2ccccc2c1=O | i | i | 12µM | i | ? | i
Cc1cccc(-n2cnc3cc(C(=O)NCC4CCCO4)ccc32)c1 (configuration not stated) | ? | ? | 7.31µM | 18.4µM | 9.2µM | ?
CC(C)(C)c1ccc(C(=O)NNC(=S)NC(=O)c2cccnc2)cc1 | ? | ? | 7.31µM | ? | 7.31µM | ?
Cc1ccc(N2C(=O)C3C4C=CC(CNC(=S)Nc5ccc(F)cc5)(O4)C3C2=O)cc1 (configuration not stated) | i | i | 18.4µM | i | ? | i
COC(=O)c1[nH]c2cc(OC)ccc2c1NC(=O)CCN1CCN(c2ccccc2)CC1 | i | i | ? | i | ? | i
OCCNCc1cc(Br)ccc1OCc1ccccc1 | 15µM | i | 16µM | i | 23µM | i
SMILES | KB-V1 MDR tox | HT1080 IDH1KD tx | TDP1 cell noCPT | KB-3-1 tox | DT40 TDP1 CPT | HT1080-NT tox
O=C(COC(=O)c1ccccc1OCc1cccc(Br)c1)Nc1ccc(Br)cc1 | i | nt | ? | ? | ? | nt
O=C(c1ccc(S(=O)(=O)c2cccc(Cl)c2)c([N+](=O)[O-])c1)N1CCN(c2ccccn2)CC1 | ? | 20.6µM | 2.31µM | ? | 2.59µM | 9.2µM
CCc1cc(=O)oc2cc(C)cc(O)c12 | i | i | ? | i | ? | i
COc1ccc(Oc2ncc3nc(-c4ccc(OC)cc4)c(=O)n(Cc4cccs4)c3n2)cc1 | nt | nt | i | nt | i | nt
C=CCn1c(SCc2c(C(=O)OC)sc(N)c2C(=O)OC)nnc1-c1ccc(Br)cc1 | i | i | 18µM | i | ? | i
CS(=O)(=O)N1CCc2cc(S(=O)(=O)NCc3ccccc3Cl)ccc21 | i | nt | i | i | i | nt
CC(C)(C)NC(=O)C[C@H]1C[C@H](C(=O)N2CCCCC2)[C@@]2(C)c3[nH]c4ccc(Cl)cc4c3CCN2C1=O | i | i | 20.6µM | i | 23.1µM | i
COc1ccc(N(Cc2cccs2)C(=O)c2ccccc2C)cc1 | ? | nt | 13µM | i | 11.6µM | nt
COc1ccc(Nc2c(-c3ccc(F)cc3)nc3nc(C)cc(C)n23)cc1 | ? | i | 16µM | i | 10µM | i
COCCNC(=S)Nc1cc2oc3ccccc3c2cc1OC | nt | i | i | nt | i | i
COc1ccc(N(CC(=O)NCCSC2CCCCC2)S(=O)(=O)c2ccc(C)cc2)cc1 | nt | i | 23µM | nt | i | i
COc1ccc2c(c1)C(=O)N(c1ccc(C)cc1C)C(=O)C2(C)C | i | i | ? | i | i | i
Oc1ccccc1-c1nc(NCCN2CCOCC2)c2ccccc2n1 | 16µM | 21µM | ? | ? | ? | 21µM
O=C(Cc1ccccc1)NCc1cccnc1 | i | i | i | i | i | i
O=S(=O)(c1ccccc1)c1nnn2c1nc(NC1CCCCCC1)c1sccc12 | i | nt | i | i | i | nt
CCOC(=O)c1ccc2ncc3c(-c4ccccc4)nn(-c4ccc(F)c(Cl)c4)c3c2c1 | i | nt | i | i | i | nt
Cc1cccc(Cn2cc3c(=O)n(CC(=O)Nc4c(C)cccc4C)nc-3c3cc(F)ccc32)c1 | i | nt | i | i | i | nt
CN(C)c1ccc(/C=C/c2ccnc3ccc(O)cc23)cc1 | i | nt | ? | ? | ? | nt
CCOc1ccccc1C(=O)Nc1cccc(-c2ccc3nncn3n2)c1 | ? | i | 23µM | i | 23µM | i
CCOc1cc(C(=O)OCc2cc(=O)n3nc(CC)sc3n2)cc(OCC)c1OCC | i | nt | ? | i | 18µM | nt
O=C(c1ccc2ccccc2c1)N1CCN(Cc2ccccc2)CC1 | i | i | i | i | ? | i
CCN(CC)c1ccc(NC(=S)Nc2ccc(F)cc2)cc1 | i | i | 23µM | i | ? | i
CCN(CC(=O)Nc1cccc(OC)c1)C(=O)c1cnc(Cl)c(Cl)c1 | i | i | ? | i | i | i
O=C(Nc1ccc(Cl)cc1)c1ccc(CN2CCc3ccccc3C2)cc1 | i | i | i | ? | ? | ?
